Screening data from PubChem.
Most compounds without a hit are left out; they make up all but 1.6% or so of the library.
HTR5A ag ctr – HTR5A agonists in luminescence cell assay, primary screen, counter-screen for OPRM1-OPRD1 heterodimer agonist project, full-deck HTS | 5-hydroxytryptamine receptor 5A (Homo sapiens), P47898 | cell-based | activation, % at 9.3 µM | 340,000 compounds, 0.61% hits; in the data active means activation mostly above about 9.5%, no sharp cut-off; inactive means mostly below about 7.6%;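 further: 0% = cells with vehicle only and 100% = reference agonist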
Target sequence (P47898 whole entry, looked up): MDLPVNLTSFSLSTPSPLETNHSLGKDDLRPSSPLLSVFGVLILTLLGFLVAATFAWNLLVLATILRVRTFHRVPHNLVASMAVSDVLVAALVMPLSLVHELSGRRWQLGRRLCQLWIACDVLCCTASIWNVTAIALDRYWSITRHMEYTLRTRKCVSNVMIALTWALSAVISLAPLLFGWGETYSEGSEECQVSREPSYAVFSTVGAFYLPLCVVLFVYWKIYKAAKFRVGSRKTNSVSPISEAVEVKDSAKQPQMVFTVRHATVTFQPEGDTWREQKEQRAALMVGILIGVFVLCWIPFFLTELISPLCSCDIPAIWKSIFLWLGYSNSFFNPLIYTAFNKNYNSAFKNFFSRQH
PolyA inhibitor – polyadenylation inhibitors in yeast reporter cells, primary screen, luminescence, S. cerevisiae. activity score, % at 12 µM. 300,000 compounds, 0.02% hits. S. cerevisiae SKY197-pL101 polyadenylation reporter, beta-gal luminescence; efflux-impaired pdr1/pdr3 knockout yeast; score 100 = 6 SD above DMSO;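 active means lowest replicate activity score at least 50, where 100 means six control SD above control mean; inconclusive means lowest score under 50 but half or more replicates reach 50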;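 further: yeast exposed to compound for 9 h at 30 °C; higher score means more reporter readthrough which indicates perturbed polyadenylation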
HTR5A inv ctr – HTR5A inverse agonists in luminescence cell assay, primary screen, counter-screen for OPRM1-OPRD1 heterodimer inverse agonist project, full-deck HTS. inhibition, % at 9.3 µM. AID 504634, 2011. HTR5A cell line, inverse agonism. 5-hydroxytryptamine receptor 5A (Homo sapiens), P47898. 340,000 compounds, 0.083% hits; in the data active means inhibition mostly above about 23%, no sharp cut-off; inactive means mostly below about 18%;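 further: 0% = cells with DMSO and 100% = no-cell wells with DMSO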
MOR-DOR inv ag – inverse agonists of MOR-DOR heterodimerization, primary screen, cell-based, luminescence | Mu-type opioid receptor (Homo sapiens) + Delta-type opioid receptor (Homo sapiens), … | cell-based MOR-DOR heterodimer luminescence, inverse agonism | inhibition, % at 9.3 µM | 340,000 compounds, 0.21% hits | AID 504357, 2011; in the data active means inhibition above about 22%, passing the limit was not always enough;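 further: 0% = cells with DMSO and 100% = wells without cells with DMSO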
MOR-DOR ag-1 – agonists of OPRM1-OPRD1 heterodimerization, primary screen, cell-based, luminescence; Mu-type opioid receptor (Homo sapiens) + Delta-type opioid receptor (Homo sapiens), …; cells; activation, % at 9.3 µM; 340,000 compounds, 0.3% hits; AID 504326, 2011;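 further: 0% = vehicle-treated cells and 100% = reference agonist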
NALP1 yeast inh – NALP1 inflammasome inhibitors in reconstituted yeast, colorimetric, S. cerevisiae, triplicate retest; S. cerevisiae NALP1/ASC/caspase-1 growth, X-gal OD620, 72 h; AID 2071, 2009; 280,000 compounds, 0.61% hits; inhibition, % at 10 µM; in the data active means inhibition mostly above about 24%, no sharp cut-off; inactive means mostly below about 32%
MOR-DOR ag-2 – OPRM1-OPRD1 heterodimerization promoters, counter-screen for HTR5A agonist project, cell-based, luminescence | shares compounds with HTR5A ag ctr | U2OS counter-screen cells, complementation luminescence, 3 h | activation, % at 9.3 µM | 800 compounds, 13% hits | AID 504913, 2011
HTR5A ag conf – HTR5A agonists, retest of hits, confirmation, cell-based, luminescence; HTR5A agonist cell assay; activation, % at 9.3 µM; 800 compounds, 17% hits; AID 504915, 2011; shares compounds with HTR5A ag ctr; in the data active means activation above about 17%;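 further: 0% = cells with vehicle only and 100% = full reference agonist response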
Active calls of the source: *; u = inconclusive; x = no result shown. Unless noted, no stated cut-off is given here; in the data, active means activation above about 18%; inactive means the rest.

SMILES	HTR5A ag ctr	PolyA inhibitor	HTR5A inv ctr	MOR-DOR inv ag	MOR-DOR ag-1	NALP1 yeast inh	MOR-DOR ag-2	HTR5A ag conf
O=C(CSc1nc2ccccc2c(=O)[nH]1)Nc1ccc(N2CCOCC2)c(Cl)c1	5	-6	-26	-8	1	16	x	x
COc1ccc(CN(C(=O)c2ccco2)C2CCS(=O)(=O)C2)cc1 (stereo unspecified)	-7	9	17	12	-2	-11	x	x
CCOc1ccc2c(c1)C(=O)C(=O)N2CC1COc2ccccc2O1 (stereo unspecified)	7	5	-25	31	-7	11	x	x
CN1CCN(C2=C(Cl)C(=O)N(C3CCCCC3)C2=O)CC1	3	-6	25	10	-2	9	x	x
Cc1nc2ccccc2n1/N=C/c1ccc([N+](=O)[O-])s1	0	-67	-6	-65	10	38	x	x
COc1ccc(-c2csc(NC(=O)c3ccccc3NS(=O)(=O)c3ccc(F)c(F)c3)n2)cc1	15*	2	-1	5	-1	-24	24*	8
CN(C)c1ccc(C(=S)N2CCCC2)cc1Br	0	2	2	12	-3	14	x	x
Cc1cccc(Nc2nc(N)nc(CCl)n2)c1	20*	4	-69	1	0	11	21*	31*
CC(=O)CCn1cnc([N+](=O)[O-])n1	15*	21	1	9	-2	-6	60*	-1
O=C(ONC1=NCCCCC1)c1ccc(Cl)cc1	25*	8	-65	-72	14	23	4	0
CC1CN(C(=O)CN(C)S(=O)(=O)c2ccc3ccccc3c2)CC(C)O1 (stereo unspecified)	-1	-31	3	11	-2	0	x	x
O=C(Nc1nnc(-c2ccc3c(c2)OCCO3)o1)C1CCCCC1	2	13	-6	9	-2	22	x	x
O=C(NCCc1ccccc1)C1CC(=O)N(C2CCCCC2)C1 (stereo unspecified)	4	12	-11	-3	1	2	x	x
O=C(COC(=O)c1cc([N+](=O)[O-])ccc1Cl)NCCc1ccccc1	-5	x	12	-13	3	x	x	x
COc1ccc(N(C(=O)Cn2nnc(-c3ccc(C)o3)n2)C(C(=O)NC2CCCC2)c2ccncc2)cc1 (stereo unspecified)	-6	10	11	1	0	13	x	x
O=S(=O)(c1cnc(Cl)c(Cl)c1)N1CCc2ccccc21	16*	-4	-46	-30	5	-18	121*	-1
CN(C)C(=O)c1ccc(NC(=O)COc2cccc3c2OC(C)(C)C3)cc1	28*	x	-92	19	-4	x	1	38*
O=C(COc1ccccc1)Nc1ccc(-c2nnc(-c3ccco3)o2)cc1	16*	4	-30	-34	7	12	0	1
CCCc1cc(=O)oc2cc(OCC(=O)NCCc3c[nH]c4ccccc34)ccc12	19*	6	5	-67	13	0	226*	56*
COc1cccc(CNC(=O)COC(=O)CNC(=O)c2ccc(-c3ccccc3)cc2)c1	15*	x	-37	5	-1	x	4	-2
COc1ccccc1N1CCN(C(=O)c2ccc3c(Cl)c4c(nc3c2)CCCC4)CC1	0	12	-13	-19	3	42	x	x
CN(CCc1cn[nH]c1)C(=O)C1CCC(=O)N(CC2CCCCC2)C1 (stereo unspecified)	-2	20	-12	11	-2	20	x	x
CCCN1C[C@H](CSC)C[C@@H]2c3cccc4[nH]cc(c34)C[C@H]21	90*	0	-323	-12	2	18	38*	0
